Compounds with a hit are over-represented: about 1.5% of the library has one in this group of screens.
TLR4 MyD88 comp: inhibitors of human TLR4-MyD88 binding; inhibition, % at 8.4 µM; O00206+Q99836; HeLa CL3-4 TLR4/MyD88 BLA complementation, FRET ratio; 200,000 compounds, 0.18% hits; in the data active = inhibition above about 25%;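 note: 0% = vehicle and 100% = reference inhibitor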
TLR9-MyD88 inh: inhibitors of human TLR9-MyD88 binding | inhibition, % at 4.98 µM | AID 504734 | 340,000 compounds, 0.21% hits | CHO BLA complementation TLR9-MyD88, CCF4 FRET ratio | Q9NR96+Q99836;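 active = inhibition above the mean over all tested compounds plus 3 SD, cut at about 21% in these data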;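 note: 0% = DMSO only wells and 100% = clavulanate BLA inhibitor control wells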
NOD2 RIPK2 PPI: NOD2-RIPK2 protein interaction inhibition; 360,000 compounds, 0.38% hits; AID 624267; O43353; CHO BLA complementation NOD2-RIPK2, CCF4 ratio; inhibition, % at 4.98 µM; in the data active = inhibition above about 21%;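 note: 0% = vehicle only and 100% = reference blocker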
Target sequence (O43353 whole entry, looked up): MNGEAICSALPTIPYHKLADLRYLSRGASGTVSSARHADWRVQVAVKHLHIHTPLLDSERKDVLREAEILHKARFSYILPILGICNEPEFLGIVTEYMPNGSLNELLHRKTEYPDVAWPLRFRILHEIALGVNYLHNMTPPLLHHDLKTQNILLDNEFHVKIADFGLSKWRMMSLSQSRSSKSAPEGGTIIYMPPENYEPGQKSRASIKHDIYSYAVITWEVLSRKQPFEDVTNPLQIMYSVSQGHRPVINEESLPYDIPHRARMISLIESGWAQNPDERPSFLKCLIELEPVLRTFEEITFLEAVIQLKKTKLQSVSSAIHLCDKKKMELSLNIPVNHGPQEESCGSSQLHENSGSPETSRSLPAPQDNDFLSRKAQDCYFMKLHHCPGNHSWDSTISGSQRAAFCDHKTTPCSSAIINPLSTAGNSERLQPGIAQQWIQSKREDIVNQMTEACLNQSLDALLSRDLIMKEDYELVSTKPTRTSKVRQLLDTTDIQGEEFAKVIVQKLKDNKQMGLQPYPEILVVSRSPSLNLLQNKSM
Myeloid diff MLP: compounds promoting myeloid differentiation; ER-HoxA9 myeloid progenitors, lysozyme-GFP differentiation, flow cytometry; calls only at 10 µM; 360,000 compounds, 1% hits; AID 624256;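 active = normalized GFP-positive differentiation at or above the plate's own cutoff, the solvent-only control mean plus 3 SD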;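 note: cells exposed to compound for four days before flow analysis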
An asterisk follows results filed as active; i = inactive; u = inconclusive; x = no result given; + = active, no number.

SMILES	TLR4 MyD88 comp	TLR9-MyD88 inh	NOD2 RIPK2 PPI	Myeloid diff MLP
COc1cccc(-c2ccc3c(N)c(C(=O)NC4CC4)sc3n2)c1	x	12	5	i
COc1ccccc1OCC(=O)N/N=C(\C)c1ccc2ccccc2c1	x	9	-5	i
Cc1cc(O)cc(O)c1/C=N/NC(=O)c1ccc2c(c1)OCCO2	x	-2	-7	u
CCc1nc2ccc(C(=O)NC3CCN(Cc4ccccc4)CC3)cn2c1N(C)Cc1cc2ccccc2s1	x	x	-3	i
O=C(Oc1c(CN2CCOCC2)cc(Cl)c2cccnc12)c1ccc(F)cc1	-1	6	-8	+
COc1ccc(S(=O)(=O)NC(=O)C2(C)CCN2C(=O)C2CC2)cc1 (stereo not given)	x	x	9	i
O=C(CCc1nnc2ccc(NCc3ccco3)nn12)N1CCN(c2ccccc2F)CC1	x	10	-16	u
O=C1c2cccc([N+](=O)[O-])c2C(=O)N1CCO	-2	1	-1	+
CN1CCN(c2ccc(NS(=O)(=O)c3ccc(Cl)cc3)cn2)CC1	-4	1	-8	+
CCO/N=C/C1=C(O)C(C(=O)OC)C(C)(C)CC1=O (stereo not given)	-10	11	-8	i
Cc1sc2nc(SCC(=O)c3cccs3)n(Cc3ccco3)c(=O)c2c1C	10	-8	-12	+
O=C(CNC(=O)c1ccco1)N=Nc1c(O)[nH]c2ccc(Br)cc12	x	-9	-19	+
O=C(c1ccc(Cl)c([N+](=O)[O-])c1)N(Cc1ccco1)C1CCS(=O)(=O)C1 (stereo not given)	x	4	-3	+
Cc1cccc(S(=O)(=O)NC(=O)C2(C)CCN2C(=O)c2ccccc2)c1 (stereo not given)	x	x	11	i
COc1cc2c(cc1OC)C1(Nc3c-2c(C)nn3-c2ccccc2)C(=O)Nc2ccccc21 (stereo not given)	-13	-6	-2	+
Cc1cnc(C(=O)OCC(=O)C23CC4CC(CC(C4)C2)C3)cn1	x	-5	-18	+
CCOc1ccc(-n2c(SCC(=O)Nc3ccc(CC)cc3)nc3n[nH]c(C)c3c2=N)cc1	-5	7	-5	+
COc1ccccc1Cn1c(=S)[nH]c2cc(C(=O)N3CCC(C(N)=O)CC3)ccc2c1=O	x	7	-8	+
CC(=O)Nc1sc(/C(C#N)=C/c2ccc(Cl)c(Cl)c2)nc1-c1ccc(C)cc1	19	13	12	+
COc1ccc(CCNC(=O)c2ccc(Cl)cc2)cc1	-8	-3	0	i
CCC(C)Sc1cc(-c2nc3ccccn3c2NC2CCCCC2)ccc1OC (stereo not given)	x	-14	3	i
OC(c1ccc(F)c(F)c1)c1nc(-c2ccc3ccccc3c2)cs1 (stereo not given)	x	x	7	i
COC(=O)Nc1ccc2c(c1)N(C(=O)CCCl)c1ccccc1S2	x	-1	4	+
CC(C)Nc1nc(-c2ccccc2F)c2sc(-c3ccccc3)cc2n1	x	x	1	i
CN1/C(=C\C(=O)c2ccco2)C(C)(C)c2ccccc21	7	8	4	u
SMILES	TLR4 MyD88 comp	TLR9-MyD88 inh	NOD2 RIPK2 PPI	Myeloid diff MLP
Cc1cc(Br)ccc1SCC(=O)OCC(=O)c1c(N)n(C)c(=O)n(C)c1=O	x	-3	-7	+
Cc1[nH]c2ccccc2c1/C=N/NC(=S)NC(C)C	-1	-5	-13	+
CC(C)NC(=O)Nc1nnc([C@@H]2C[C@H](O)[C@@H](CO)O2)s1	x	x	-8	i
CCCCN(C=O)c1c(CC)nc2ccc(C(=O)N3CCCCC3)cn12	x	x	3	i
C=CCOc1cccc(C2C(C(=O)c3ccc(C)o3)=C(O)C(=O)N2c2nccs2)c1 (stereo not given)	2	2	-1	+
Cc1cc(C)c(S(=O)(=O)N2CCCCC2CCNC(=O)C(=O)NC2CC2)c(C)c1 (stereo not given)	x	2	-5	+
CCNC(=O)C1(C)CCCN(Cc2ccc3ccccc3c2Br)C1 (stereo not given)	x	x	-2	i
O=[N+]([O-])c1ccccc1-c1ccc(C(=S)N2CCCC2)o1	-4	-6	-6	+
N#CC1=C(N)SC(N)=C(C#N)C1CCc1ccccc1	6	0	11	+
CCN(CC(=O)Nc1c(F)cccc1F)C(=O)Cn1c(=O)cnc2ccccc21	x	-1	-5	i
COc1cc(C(=O)N=c2sc3c(C)ccc(OC)c3n2C)cc(OC)c1OC	x	-4	0	i
CC(=O)OCCCN1c2ccccc2Nc2nnc(-c3ccccc3)cc21	6	2	-4	+
CC(=O)N1CCN(C(C(=O)Nc2c(C)cccc2C)c2cccc(F)c2)CC1 (stereo not given)	x	x	-22	i
Cc1cccc(NC(=S)N(CCCN2CCOCC2)Cc2cn(C)c3ccccc23)c1	-1	1	3	i
COC(=O)[C@@]1(Sc2ccc(C)cc2)CC(=O)N(C(=O)c2ccccc2)[C@@H]1c1ccccc1	x	x	-8	i
Nc1nc(-c2ccccc2)c(-c2ccccc2)n1N	x	5	-1	i
CC(C)(C)OC(=O)[C@H](CCCCN)NC(=O)c1[nH]cnc1C(=O)N[C@@H](Cc1ccccc1)C(=O)OCc1ccccc1	x	2	0	+
OC(c1ccc(F)cc1)c1nc(-c2cc3ccccc3o2)cs1 (stereo not given)	x	x	3	i
COc1cc(C=C2C(=O)c3ccccc3C2=O)cc(OC)c1OC	7	-4	-8	+
COC(=O)[C@H]1[C@H]2C[C@@H]3c4[nH]c5cc(OC)ccc5c4CCN3C[C@H]2C[C@@H](OC(=O)c2ccc(N)cc2)[C@@H]1OC	x	-4	8	+
CC(/C=N\NC(=O)Cn1c(C)nc2ccccc21)=C\c1ccccc1	-6	-9	0	+
CC12Cc3ccc4ccccc4c3C=C1C[N+](C)(C)C2 (stereo not given)	-6	6	9	i
CCNC(=O)c1cc2c(=O)n3cccc(C)c3nc2n(CCc2ccccc2)c1=N	-5	-5	-9	i
COc1ccc(C(=O)C(=O)N2CCC(c3ccccc3)CC2)cn1	x	x	-3	i
Cc1cc(C)c2nc3sc(=Cc4ccc(-c5ccccc5C(=O)O)o4)c(=O)n3c2c1	x	x	6	i
SMILES	TLR4 MyD88 comp	TLR9-MyD88 inh	NOD2 RIPK2 PPI	Myeloid diff MLP
O=C(Nc1ccccc1-c1nc2ccccc2[nH]1)c1ccc(N2C(=O)CCC2=O)cc1	3	-3	2	+
CC(=O)c1cccc(-c2ccnc3c2CC(C(=O)Nc2ccc(C(C)C)cc2)O3)c1 (stereo not given)	x	x	14	i
O=C(N/N=C\c1c(O)ccc2ccccc12)c1ccc(S(=O)(=O)N2CCCCC2)cc1	-2	-2	-7	+
COC(=O)N/N=C/c1cc(Br)ccc1O	-13	-4	3	i
CCC(=O)N[C@@H]1C=C[C@@H](CC(=O)NCc2ccccc2F)O[C@@H]1CO	x	x	-12	i
O=C(c1ccc(S(=O)(=O)Cc2cc(F)ccc2F)c([N+](=O)[O-])c1)N1CCCCC1	6	2	-2	+
COc1cc(NC(=O)c2ccc(C)cc2)ccc1NC(=O)c1cc2ccccc2o1	x	6	-4	+
CCCCOCCCNC(=O)C[C@@H]1C[C@@]2(C(=O)OC)CC(C)(C)CC=C2N(Cc2ccc3c(c2)OCO3)C1=O	x	x	9	i

Source: PubChem BioAssay (several laboratories)
